For seven molecules, Potency, outcome and activity change, positive = activation results are on record in PubChem BioAssay (Tox21).

In test [1] the target is Luciferin 4-monooxygenase (Photinus pyralis) (UniProt P08659). As to the kind of experiment: qHTS assay to identify small molecule inhibitors of firefly luciferase (AID 1224835). Also: nearly all actives have a fitted effect of over 25% in size. Also: potency is read from the fitted curve at half-maximal effect. The essentials:
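Inhibition of purified Photinus luciferase is measured by luminescence. Substrate levels (D-luciferin, ATP) sit at their KM values. Each compound is tested in a concentration series.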
For orientation: Quantitative high-throughput screening tests each substance at several concentrations.

Test [2] in a line: qHTS assay to identify small molecule agonists of the constitutive androstane receptor (CAR) signaling pathway - cell viability counter screen (AID 1224836). Also: nearly all actives have a fitted effect of over 45% in size. The essentials: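 Multiplexed viability check: HepG2-CYP2B6-hCAR cells, 15-point compound dosing, 0.75 uM PK11195 final, 23 h at 37 C, CellTiter-Fluor fluorescence.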
The nature of test [3]: qHTS assay to identify small molecule antagonists of the constitutive androstane receptor (CAR) signaling pathway - cell viability counter screen (AID 1224837). Also: nearly all actives have a fitted effect of over 45% in size. The essentials: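 HepG2 cells stably expressing hCAR and a CYP2B6-2.2kb reporter were plated and pre-incubated 4 hr at 37 C/5% CO2, then given compounds at 15 concentrations plus 50 nM CITCO (final). After 23 hr, viability was read by CellTiter-Fluor fluorescence.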

In test [4] the target is Nuclear receptor subfamily 1 group I member 3 (Homo sapiens) (UniProt Q14994). Briefly: qHTS assay to identify small molecule antagonists of the constitutive androstane receptor (CAR) signaling pathway (AID 1224838). Also: nearly all actives have a fitted effect of over 40% in size. The essentials: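 HepG2 cells stably co-transfected with hCAR and a CYP2B6-2.2kb luciferase reporter were seeded 4 h before compound addition at 15 concentrations. Cells were stimulated with 50 nM CITCO (final) for 24 h at 37 C; luciferase luminescence was then read.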

The target is the same in test [5]. As to the kind of experiment: qHTS assay to identify small molecule agonists of the constitutive androstane receptor (CAR) signaling pathway (AID 1224839). Also: nearly all actives have a fitted effect of over 15% in size. The essentials: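 Using human hepatoma HepG2 cells engineered with hCAR and a CYP2B6-2.2kb reporter, 15-concentration compound series were incubated 24 h alongside PK11195 at 0.75 uM final, with luminescence quantified afterwards.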

Test [6] can be described thus: qHTS assay to identify small molecule antagonists of the estrogen related receptor signaling pathway with the pleiotropic PPARgamma coactivator (PGC) from Tox21 10K library - cell viability counter screen (AID 1224840; active = well fitted cell-killing curve with a large enough effect in the repeat runs, not every such curve was filed as active; also: nearly all actives have a fitted effect of over 40% in size). The essentials:
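PGC/ERR cells were seeded at 2,000 cells/well and left 6 hours at 37 C/5% CO2 before pin-tool addition of compounds in DMSO. After 17.5 hours at 37 C, CellTiter-Fluor was added and fluorescence read 30 minutes later.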

A short description of test [7]: qHTS assay to identify small molecule antagonists of the estrogen related receptor signaling pathway with the pleiotropic PPARgamma coactivator (PGC) from Tox21 10K library (AID 1224841; call rule not given here; also: actives are mostly falling curves and most rising ones were filed inactive; nearly all actives have a fitted effect of over 50% in size). The method, boiled down: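 PGC/ERR reporter cells were seeded at 2,000 cells/well and held 6 hours at 37 C/5% CO2 before pin-tool addition of compounds in DMSO. After 18 hours at 37 C, One-Glo was added and luminescence read after 30 minutes at room temperature.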

In test [8] the target is Thyrotropin receptor (Homo sapiens) (UniProt P16473). As to the kind of experiment: qHTS assay to identify small molecule agonists of the thyroid stimulating hormone receptor (TSHR) signaling pathway (AID 1224843; calls by dose curve; also: nearly all actives have a fitted effect of over 45% in size). The method, boiled down: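 Screening of the Tox21 10K collection used HEK293 cells engineered with TSHR at 800 cells per well. After a 30-min room-temperature compound exposure, HTRF cAMP reagents were added and fluorescence recorded 1 h later.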

A short description of test [9]: qHTS assay to identify small molecule agonists of the hypoxia (HIF-1) signaling pathway - cell viability counter screen (AID 1224844; calls by dose curve; also: nearly all actives have a fitted effect of over 50% in size; also: potency is read from the fitted curve at half-maximal effect). The method, boiled down:
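HRE-bla ME-180 cells in medium with 0.5% dialyzed FBS were preincubated 5 hrs at 37C, exposed to compounds for 17 hrs, then viability was read as CellTiter-Glo luminescence after 30 min at room temperature, in the reporter wells.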

Test [10] can be described thus: qHTS assay to identify small molecule agonists of H2AX (AID 1224845; active = well fitted activation curve with a large enough effect in the signal ratio in the repeat runs, not every such curve was filed as active; the % refers to the signal ratio; also: potency is read from the fitted curve at half-maximal effect). The essentials: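 Phospho-H2AX Ser139 measured by HTRF (ex 320 nm; em 665 and 620 nm) after 24 hr antibody incubation. Compounds, 15 concentrations, 0.76% DMSO, were applied to CHO-K1 cells for 3hr at 37C before lysis.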
The nature of test [11]: qHTS assay to identify small molecule agonists of the hypoxia (HIF-1) signaling pathway (AID 1224846; active = well fitted activation curve with a large enough effect in the signal ratio in the repeat runs, not every such curve was filed as active; the % refers to the signal ratio). The essentials: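 HRE-bla ME-180 cells (beta-lactamase reporter under hypoxia response element) were plated at 2,000 cells/well in medium with 0.5% dialyzed FBS, rested 5 hrs, then given compounds in DMSO for 17 hrs at 37C, 5% CO2. Reporter induction was read with CCF4-AM FRET substrate.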

The nature of test [12]: qHTS assay to identify small molecule agonists of H2AX - cell viability counter screen (AID 1224847; calls by dose curve; also: nearly all actives have a fitted effect of over 30% in size; also: potency is read from the fitted curve at half-maximal effect). The method, boiled down:
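After overnight plating of 1000 CHO-K1 cells per well, a 15-concentration compound series was applied for 3 hr at 37C. Luminescence from CellTiter-Glo, read following 30 min at room temperature, reflected cell viability.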

Test [13] is described as follows: qHTS assay to identify small molecule antagonists of the estrogen related receptor (ERR) signaling pathway from Tox21 library (AID 1224848). Also: nearly all actives have a fitted effect of over 50% in size. Also: potency is read from the fitted curve at half-maximal effect. The method, boiled down:
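Antagonist-mode screen of the Tox21 10K library in an NTP-provided ERR reporter cell line; 18 h compound exposure at 37 C, luminescence measured with ONE-Glo.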

Test [14] is described as follows: qHTS assay to identify small molecule agonists of the estrogen related receptor (ERR) signaling pathway from Tox21 library (AID 1224849; calls by dose curve; also: nearly all actives have a fitted effect of over 15% in size). As to conditions: ERR reporter cell line, ONE-Glo luciferase, 18 h; at 92.4 µM (top of the series) unless noted. The method, boiled down:
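ERR reporter cell line (NTP) seeded, rested 6 h at 37 C/5% CO2, then pinned with Tox21 compounds in DMSO. After 18 h at 37 C, ONE-Glo luciferase luminescence was read following 30 min at room temperature.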

The nature of test [15]: qHTS RealTime-Glo MT Cell Viability Assay in HepG2 cells - 24 hour (AID 1224867). Also: nearly all actives have a fitted effect of over 50% in size. The method, boiled down:
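qHTS, HepG2, 600 cells/well, RealTime-Glo (NanoLuc + prosubstrate) added with cells; 5 h preincubation; DMSO compound addition; 37 C; luminescence at 0/8/16/24/32/40 h.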

A short description of test [16]: A CellTox Green Cytotoxicity Assay to monitor cytotoxicity in HEK293 cells - 0 hour (AID 1224869). Also: nearly all actives have a fitted effect of over 50% in size. The essentials: (§1)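 HEK293 cells premixed with CellTox Green dye were seeded at 600 cells/well and left 5 h at 37 C/5% CO2 before pin transfer of 23 nL compound in DMSO. Fluorescence from dye bound to dead-cell DNA was read during 40 h treatment.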
Test [17] can be described thus: qHTS RealTime-Glo MT Cell Viability Assay in HepG2 cells - 40 hour (AID 1224870). Also: nearly all actives have a fitted effect of over 50% in size. The essentials: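 Real-time viability: cells seeded at 600 per well together with NanoLuc and cell-permeant prosubstrate, compounds added after 5 h incubation. Luminescence tracked at 0, 8, 16, 24, 32 and 40 h of exposure.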
Test [18] is described as follows: A CellTox Green Cytotoxicity Assay to monitor cytotoxicity in HEK293 cells - 40 hour (AID 1224871). Also: nearly all actives have a fitted effect of over 45% in size. The method, boiled down:
as §1

Test [19] in a line: qHTS RealTime-Glo MT Cell Viability Assay in HEK293 cells - 32 hour (AID 1224868). Also: nearly all actives have a fitted effect of over 50% in size. Also: potency is read from the fitted curve at half-maximal effect. The method, boiled down: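 Assay medium contained NanoLuc luciferase plus cell-permeant prosubstrate, added with HEK293 cells at 600 cells/well. After 5 h at 37 C/5% CO2 compounds were added; plates stayed at 37 C for 40 h with serial luminescence reads.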
Test [20] is described as follows: qHTS assay to identify small molecule agonists of the estrogen related receptor signaling pathway with the pleiotropic PPARgamma coactivator (PGC) from Tox21 10K library (AID 1224842). Also: nearly all actives have a fitted effect of over 15% in size. The method, boiled down: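 Luminescence from One-Glo (30 min, room temperature) measured after PGC/ERR cells had 18 h at 37 C with pinned compound (23 nL in DMSO). Cells had been seeded at 2,000 per well and pre-incubated 6 h.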

“And” between values parts separate entries of the source, which are not always exact repeats. Equal values may be shown once. Records with an inconclusive call do not appear. More than one record can exist for a structure, and the calls need not agree. The source made the active and inactive calls. Unless noted, calls follow the shape of the dose curve; as a rule, active = well fitted curve in the direction sought with a large enough effect in the repeat runs; inconclusive = weak or mixed curves; inactive = no such curve, though single readings can be large; an effect the other way counts as inactive or inconclusive.
% is scaled to controls: 0 for no effect and ±100 for the full control effect.

Chain of Luciferin 4-monooxygenase (Photinus pyralis) (P08659 whole entry, looked up): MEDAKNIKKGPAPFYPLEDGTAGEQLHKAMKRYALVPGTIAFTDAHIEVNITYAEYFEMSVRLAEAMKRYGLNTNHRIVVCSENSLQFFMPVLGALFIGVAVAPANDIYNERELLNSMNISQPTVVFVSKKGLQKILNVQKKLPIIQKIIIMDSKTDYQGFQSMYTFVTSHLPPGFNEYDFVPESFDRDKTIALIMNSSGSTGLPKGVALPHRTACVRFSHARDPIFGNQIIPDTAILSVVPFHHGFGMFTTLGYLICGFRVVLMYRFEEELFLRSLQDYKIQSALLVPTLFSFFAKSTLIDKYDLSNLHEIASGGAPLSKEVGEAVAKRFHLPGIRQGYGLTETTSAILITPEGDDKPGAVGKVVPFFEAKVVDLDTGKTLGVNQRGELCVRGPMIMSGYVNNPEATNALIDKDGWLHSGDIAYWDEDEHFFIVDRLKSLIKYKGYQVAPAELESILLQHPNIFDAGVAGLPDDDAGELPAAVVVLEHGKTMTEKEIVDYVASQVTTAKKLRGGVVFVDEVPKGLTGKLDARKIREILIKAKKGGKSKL
Chain of Thyrotropin receptor (Homo sapiens) (P16473 whole entry, looked up): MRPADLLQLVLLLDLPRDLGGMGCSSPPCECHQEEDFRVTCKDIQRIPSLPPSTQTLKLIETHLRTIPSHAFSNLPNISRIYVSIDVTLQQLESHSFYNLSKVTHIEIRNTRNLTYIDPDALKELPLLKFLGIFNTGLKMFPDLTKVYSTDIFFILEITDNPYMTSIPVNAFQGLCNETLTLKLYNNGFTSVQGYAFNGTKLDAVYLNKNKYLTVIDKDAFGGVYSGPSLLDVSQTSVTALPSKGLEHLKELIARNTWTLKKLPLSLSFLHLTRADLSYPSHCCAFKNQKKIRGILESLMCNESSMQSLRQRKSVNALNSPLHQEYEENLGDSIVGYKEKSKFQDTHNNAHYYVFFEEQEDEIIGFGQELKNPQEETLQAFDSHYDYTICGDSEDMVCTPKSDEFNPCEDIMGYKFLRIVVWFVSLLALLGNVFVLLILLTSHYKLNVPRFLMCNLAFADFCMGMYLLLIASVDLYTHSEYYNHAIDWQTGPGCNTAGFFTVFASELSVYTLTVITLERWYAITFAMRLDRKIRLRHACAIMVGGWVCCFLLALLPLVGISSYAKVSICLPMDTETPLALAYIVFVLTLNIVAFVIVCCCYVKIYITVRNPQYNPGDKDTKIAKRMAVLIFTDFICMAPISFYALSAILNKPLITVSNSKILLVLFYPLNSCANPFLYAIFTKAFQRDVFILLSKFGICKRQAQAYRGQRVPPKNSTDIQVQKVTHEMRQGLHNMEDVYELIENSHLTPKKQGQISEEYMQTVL
Chain of Nuclear receptor subfamily 1 group I member 3 (Homo sapiens) (Q14994 whole entry, looked up): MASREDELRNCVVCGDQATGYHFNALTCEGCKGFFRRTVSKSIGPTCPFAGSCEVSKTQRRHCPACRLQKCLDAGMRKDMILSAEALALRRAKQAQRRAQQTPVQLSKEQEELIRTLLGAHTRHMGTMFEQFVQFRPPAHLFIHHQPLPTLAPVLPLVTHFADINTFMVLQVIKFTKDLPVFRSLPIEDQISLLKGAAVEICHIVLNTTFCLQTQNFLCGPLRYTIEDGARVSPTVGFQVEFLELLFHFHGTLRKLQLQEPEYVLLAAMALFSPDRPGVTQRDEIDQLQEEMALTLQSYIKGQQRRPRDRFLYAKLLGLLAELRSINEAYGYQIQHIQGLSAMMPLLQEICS

As for `COc1cccc(CCc2ccccc2OCC(CN(C)C)OC(=O)CCC(=O)O)c1` (stereo unspecified), the Potency entry in test [1], in test [2], in test [3], in test [4], in test [5] and in [6] was “inactive” each time. Also, the Potency result in [7], in test [8], in test [10], in [12], in test [13] and in test [15] was “inactive” throughout. For the same molecule, the Potency result in test [16], in [17] and in test [18] was “inactive” throughout. Besides, the Potency in [9] was 19 µM (active). Also, the result in test [11] was inactive. The activity change, positive = activation in [14] was -1.11% [at 42.5 µM] (inactive).
For `SCCCCCCCCS`, the Potency entry in test [1], in test [2], in [3], in test [4], in test [5] and in [6] was “inactive” in each case. Also, the Potency result in [8], in [9], in [10], in [12], in test [15] and in test [19] was “inactive” each time. Further, the Potency entry in test [16] and in test [17] was “inactive” each time. For the same molecule, the molecule was called inactive in [11].
As for `Cc1ccc(O)cn1`, the Potency result in test [1], in test [2], in test [3], in test [4], in [5] and in test [6] was “inactive” each time. The Potency entry in [7], in test [8], in test [9], in [10], in test [12] and in test [13] was “inactive” throughout. Further, the Potency entry in test [15], in [19], in [16] and in [18] was “inactive” each time. The outcome in test [11] was inactive. Further, in test [14], the activity change, positive = activation was 9.23% (inactive).
Turning to `CC(C)(c1cc(Br)c(O)c(Br)c1)c1cc(Br)c(O)c(Br)c1`, the Potency in [1] was 79.4 µM (active) and inactive; in [9] it was 54.8 µM (active) and 48.9 µM (active); in test [10] it was 113 µM (active); in [12], 89.5 µM (active); in [13], 54.3 µM (active) and inactive. For the same molecule, the Potency result in test [2], in test [3], in [4], in test [5], in test [6] and in test [7] was “inactive” in each case. Also, the Potency result in test [8], in test [15], in [19], in test [16] and in test [18] was “inactive” throughout. Besides, the activity change, positive = activation in test [14] is -21.4% (inactive) and -40.7% (inactive) and -13.4% (inactive).
For the molecule `CO[Si](CCCNCCNCCN)(OC)OC`, the Potency entry in test [1], in test [2], in test [3], in test [4], in test [5] and in test [6] was “inactive” throughout. In addition, the Potency result in test [20], in [8], in test [9], in test [10], in test [12] and in test [13] was “inactive” in each case. In addition, the Potency result in test [15], in [19], in test [16], in test [17] and in [18] was “inactive” each time. Further, in [11], the call was inactive. In test [14], the activity change, positive = activation is 2.38% (inactive).
Turning to `CCCCCCCC/C=C\CCCCCCCC(=O)NCc1ccc(O)c(OC)c1`, the Potency entry in test [1], in test [2], in [3], in [4], in [5] and in test [6] was “inactive” each time. Moreover, the Potency entry in [20], in test [9], in test [10], in test [15], in [16] and in test [17] was “inactive” in each case. For the same molecule, in test [18], the Potency entry is “inactive”. For the same molecule, the activity change, positive = activation in [14] is -18.5% [at 42.5 µM] (inactive). For the same molecule, in test [19], the Potency was 2.68 µM (active).
On to `C=C(C)CCCC`, for which the Potency result in test [1], in test [2], in test [3], in [4], in test [5] and in [6] was “inactive” throughout. In addition, the Potency result in [20], in test [8], in [9], in test [10], in [12] and in [13] was “inactive” throughout. Moreover, the Potency result in test [15], in test [19], in [16], in test [17] and in [18] was “inactive” each time. The call in test [11] was inactive. In test [14], the activity change, positive = activation was 6.79% (inactive).
